Experimental data published in PubChem BioAssay AID652106 (National Center for Advancing Translational Sciences (NCATS), 2013).
The campaign covered roughly 370,000 compounds. About 500 (0.14%) were called active. Another 2% or so got no clear call; they are omitted. Calls come from the whole dose curve; as a rule, active = well fitted activation curve with a large enough effect; inconclusive = small, poorly fitted or top-dose-only effect; inactive = no such curve, though single readings can be large or run the other way. The entries come from a sample that favours actives as a whole.

Assay: qHTS of alpha-syn Inhibitors; note: nearly all actives have a fitted effect of over 65% in size; for growth rescue (activation): % of control where 0% means no effect
Conditions: Yeast expressing alpha-synuclein, BacTiter-Glo, 24 h; Potency: growth rescue; series mostly up to 46.1 µM; growth rescue (activation): at the top concentration
Source text: The goal of this project is to identify new chemical probes capable of reversing the toxicity associated with the Parkinson disease-related protein, alpha-synuclein. Compounds will be selected on their ability to restore growth in yeast cells expressing toxic levels of alpha-synuclein. These compounds will provide a complementary approach to deciphering the tangled mechanisms of toxicity and protection that we have uncovered through genome-wide genetic screens and are beginning to uncover in a large-scale proteomics analysis with mass spectroscopy. To this end, a miniaturized assay was developed to be screened against the Molecular Libraries Small Molecule Repository (MLSMR) to discover alpha-synuclein inhibitors. Please note that in the set-up this yeast-based assay compounds that inhibit as alpha-syn, have a read-out as activators. NIH Chemical Genomics Center [NCGC] NIH Molecular Libraries Probe Centers Network [MLPCN] MLPCN Grant: NS060957 Assay Submitter (PI): Susan Lindquist, Whitehead Institute/MIT
Dispense 2.5 microL yeast galactose medium per 1536-well plate, pin compound, dispense 2.5 microL alpha-synuclein expressing yeast in galactose medium at OD600=0.02 (pregrown in raffinose medium to mid-log phase) per well, incubate for 24 hr at 30 deg C, and cell growth will be measured using 5 microL of Bactiter/Glo reagent to entire plate and read using Luminescence Protocol in ViewLux.
Potency is the fitted concentration of half-maximal effect.

Row | SMILES | growth rescue (activation) | Potency
1 | O=C(COC(=O)c1ccc(Oc2ccccc2)cc1)Nc1nnc(-c2ccccc2)o1 | – | 22.4 µM (active)
2 | Nc1ncnc2nnsc12 | 4.15% (inactive) | –
3 | CCCS(=O)(=O)Nc1cccc(-c2cn3ccsc3n2)c1 | -11.7% (inactive) | –
4 | Cc1ccc(NC(=O)NCC(c2cccnc2)N2CCOCC2)cc1 (stereo not drawn) | – | 5.62 µM (active)
5 | COc1ccc(C(C)(O)c2nc(-c3cc(F)cc(F)c3)cs2)cc1 (stereo not drawn) | 11.4% (inactive) | –
6 | O=S(=O)(Nc1cccc2cccnc12)c1cccc2cccnc12 | 3.8% (inactive) | –
7 | Cc1ccc(-c2nc3ccccn3c2Nc2ccc(F)cc2)o1 | -33% (inactive) | –
8 | COc1cc(C(O)c2nc(-c3cnn(C)c3)cs2)ccc1F (stereo not drawn) | 5.45% (inactive) | –
9 | C=COC(=O)N1CCN(/[N+]([O-])=N/Oc2ccc([N+](=O)[O-])cc2[N+](=O)[O-])CC1 | -46.1% (inactive) | –
10 | Oc1ccc(Cl)cc1C1C=C(c2ccc3c(c2)OCO3)NC(c2ccc(F)c(Br)c2)N1 (stereo not drawn) | -15.1% (inactive) | –
11 | C(=Nc1ccc(/C=C/c2ccnc3ccccc23)cc1)Nc1ccc(/C=C/c2ccnc3ccccc23)cc1 | 5.25% (inactive) | –
12 | C(=Nc1ccc(/C=C/c2ccnc3ccccc23)cc1)c1cc2c3c(c1)CCCN3CCC2 | -1.08% (inactive) | –
13 | CNC(=S)NNC(=O)c1ccc(N(C)C)cc1 | 0.721% (inactive) | –
14 | CCOc1ccccc1NC(=O)c1cccnc1 | -7.43% (inactive) | –
15 | Cc1ccc2ccc3c(c2n1)NS(=O)(=O)c1ccccc1-3 | 4.09% (inactive) | –
16 | OC(CBr)C[n+]1cccc2cc(Br)ccc21 (stereo not drawn) | -0.822% (inactive) | –
17 | O=C(NC(=S)NC1CCS(=O)(=O)C1)c1cccc([N+](=O)[O-])c1 (stereo not drawn) | -5.43% (inactive) | –
18 | CCc1ccc(NC(=O)CCS(=O)(=O)c2cc3c(cc2Cl)NC(=O)CO3)cc1 | -0.594% (inactive) | –
19 | COc1ccc(Cl)cc1C(=O)NNC(=O)c1nc2nc(C)cc(C)n2n1 | 1.17% (inactive) | –
20 | CN1CCN(/[N+]([O-])=N/Oc2ccc([N+](=O)[O-])cc2[N+](=O)[O-])CC1 | -45.5% (inactive) | –
21 | CC(C)C[C@@H](COCc1ccc(Cl)cc1)N1CCN(C(=O)c2ccc(Cl)cc2Cl)CCC1=O | – | 15.8 µM (active)
22 | C[C@@H]1C(c2ccc(F)cc2)=NN(c2ccc(Br)cc2)[C@H]1C(=O)N1CCOC1=O | – | 22.4 µM (active)
23 | CC(=O)c1c(Nc2ccccc2)sc(C(=O)c2ccccc2)c1C | 8.19% (inactive) | –

Row | SMILES | growth rescue (activation) | Potency
24 | COc1ccc(Cn2c(=O)[nH]c3cc(C(=O)N4CCN(C(=O)c5ccco5)CC4)ccc3c2=O)cc1 | 2.57% (inactive) | –
25 | O=C(Nc1ccccc1C(F)(F)F)c1nc(S(=O)(=O)Cc2ccccc2F)ncc1Cl | -67.1% (inactive) | –
26 | OC[C@@H]1O[C@H](n2cnc3c(SCc4ccccc4)ncnc32)[C@H](O)[C@H]1O | -1.26% (inactive) | –
27 | CC(C)CC(CO)N1CCN(C(=O)c2ccc(Cl)cc2Cl)CCC1=O (stereo not drawn) | -14.7% (inactive) | –
28 | Cc1csc(NCC(=O)c2c[nH]c3ccccc23)n1 | 0.59% (inactive) | –
29 | O=C(COC(=O)c1ccccc1OCCOc1ccccc1)Nc1cccc(Br)c1 | 1.98% (inactive) | –
30 | O=C(CN1C(=O)COc2ccc(S(=O)(=O)N3CCCCCC3)cc21)N1CCN(c2cccc(C(F)(F)F)c2)CC1 | 0.0113% (inactive) | –
31 | O=C1c2ccccc2C(=O)N1c1ccc(S(=O)(=O)N2CCOCC2)c2ccccc12 | -0.816% (inactive) | –
32 | CCN1CCN(c2ccc(/C=C/c3ccnc4ccccc34)cc2)CC1 | -1.78% (inactive) | –
33 | COc1cc2[nH]c(C)c(CCN3CCN(c4ccccc4)CC3)c2cc1OC | -1.73% (inactive) | –
34 | Cc1ccc(C)c(NC(=S)NCC(c2cccnc2)N2CCOCC2)c1 (stereo not drawn) | -8.26% (inactive) | –
35 | Cc1cc(F)ccc1NC1(c2ccccc2)C(=O)c2ccccc2C1=O | 5.02% (inactive) | –
36 | Cc1ccc(C)c(N2CCN(C(=O)CCc3nc4ccccc4[nH]3)CC2)c1 | – | 15.8 µM (active)
37 | O=C(c1ccco1)N(Cc1cccs1)c1ccc(O)cc1 | 5.52% (inactive) | –
38 | O=[N+]([O-])c1ccccc1S(=O)(=O)Nc1cccc2cccnc12 | 22.8% (inactive) | –
39 | O=C(COC(=O)CSc1nnc(-c2ccc(Cl)cc2)o1)Nc1cc(Cl)cc(Cl)c1 | 1.9% (inactive) | –
40 | CC(C)CC(=O)NC(=S)NNC(=O)c1cccc([N+](=O)[O-])c1 | – | 17.8 µM (active)
41 | COc1cc(OC)c(/C=C/c2ccnc3ccccc23)c(OC)c1 | -9.27% (inactive) | –
42 | CC1(C)CCc2cc(S(=O)(=O)N3CCN(c4nc(-c5cccs5)nc5ccccc45)CC3)ccc2O1 | 0.269% (inactive) | –
43 | Nc1ccc(Oc2ccc(Cl)cc2)cc1 | – | 17.8 µM (active)
44 | COc1ccc(Oc2cn[nH]c2-c2ccc(OC)cc2O)cc1 | – | 17.8 µM (active)
45 | CN(CCC#N)c1ccc(C=O)cc1 | 1.26% (inactive) | –
46 | CO[C@H]1O[C@@H]2O[C@@]3(C)CC[C@@H]4[C@@H](C)CC[C@@H]([C@H]1C)[C@@]24OO3 | 0.951% (inactive) | –

Row | SMILES | growth rescue (activation) | Potency
47 | O=C(CC(=O)c1cccnc1)c1ccccc1 | – | 15.8 µM (active)
48 | CCC(=O)Nc1cccc(-c2nc3cc(C)ccc3o2)c1 | -39% (inactive) | –
49 | OC(CBr)CN1CCCCC1 (stereo not drawn) | 2.66% (inactive) | –
50 | COc1ccc(-c2nc(=N)sn2-c2ccccc2)cc1 | -51.8% (inactive) | –
51 | O=S(=O)(c1cccc(C(F)(F)F)c1)N1CCN(c2nc(-c3cccs3)nc3ccccc23)CC1 | -1.28% (inactive) | –
52 | C[N+]1(CC(=O)c2cccs2)CCOCC1 | 2.54% (inactive) | –
53 | CC(=O)c1ccc[n+](C(C)CCC(C)[n+]2cccc(C(C)=O)c2)c1 (stereo not drawn) | -0.885% (inactive) | –
54 | O=C1O/C(=C\c2ccc(O)cc2)C(O)=C1c1ccc(O)cc1 | 10.7% (inactive) | –
55 | OC(Cc1ccc2ccccc2n1)c1ccc(Cl)c(Cl)c1 (stereo not drawn) | -19.7% (inactive) | –
56 | COc1ccc(S(=O)(=O)Nc2cccc3cccnc23)c(N)c1 | – | 22.4 µM (active)
57 | COc1ccc(C)cc1NC(=O)C(=O)NCCc1sc(-c2cccc(C)c2)nc1C | 0.666% (inactive) | –
58 | Cc1cc(C)c2oc(-c3cccc(NC(=O)c4cccc(F)c4)c3C)nc2c1 | -7.49% (inactive) | –
59 | Cc1ccc(C(=O)CSc2nc(-c3ccccc3)nc3c2CCCC3)c(C)c1 | 0.262% (inactive) | –
60 | COc1ccc(CC(=O)Nc2nnc3n2CCS3)cc1OC | -5.8% (inactive) | –
61 | CCN(CC)c1ccc(S(=O)(=O)N2CCOCC2)cc1NC(=O)CSc1cccc[n+]1[O-] | – | 17.8 µM (active)
62 | COc1ccc(-c2nc3c(c(SCC(=O)Nc4ccc(C(=O)O)cc4)n2)Cc2ccccc2O3)cc1 | -9.8% (inactive) | –
63 | COc1ccc(C(C)(NC(C)=O)c2nc(-c3ccc(S(C)(=O)=O)cc3)cs2)cc1 (stereo not drawn) | 1.69% (inactive) | –
64 | Cc1ccc(CCNC(=O)c2ccc(CNS(=O)(=O)c3ccc(C)cc3)cc2)cc1 | -7.23% (inactive) | –
65 | O=C(CSc1ccccc1)Nc1cccc(S(=O)(=O)N2CCOCC2)c1 | 2.94% (inactive) | –
66 | Brc1cccc[n+]1Cc1cccc(C[n+]2ccccc2Br)c1 | -0.189% (inactive) | –
67 | CSc1ccc(C2C(C(=O)Nc3ccccc3)=C(C)Nc3nc4ccccc4n32)cc1 (stereo not drawn) | -4.42% (inactive) | –
68 | O=C(NNC(=O)c1ccc(Cl)nc1)c1ccc(Br)cc1 | -10.8% (inactive) | –
